The values that follow come from PubChem BioAssay (NCATS).

The structures appear in SMILES notation. A number with no mark means an inactive call. Inconclusive results are not listed. Calls of active or inactive are those of the source. Unless noted, calls follow the shape of the dose curve; as a rule, active = well fitted curve in the direction sought with a large enough effect; inconclusive = small, poorly fitted or top-dose-only effect, or another doubt; inactive = no such curve, though single readings can be large; an effect the other way counts as inactive or inconclusive.

Assay [1] can be described thus: AP1 Signaling Pathway (AID 357; active = well fitted curve in either direction with a large enough effect, not every such curve was filed as active;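 also: ME-180 reporter cells stimulated with EGF at its EC50 level; % is scaled to controls: 0 for no effect and ±100 for the full control effect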). As to conditions: ME-180 AP-1-bla reporter, EGF-induced, beta-lactamase ratio, 5 h; at 7.69 µM (top of the series) unless noted. Summed up:
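Beta-lactamase reporter under AP-1 response element, ME-180 background. Stimulus: EC50 EGF. Compound exposure 5 h, 37 °C. Detection: CCF4, 2.5 h RT, 460/530 nm. Values: AC50 from titration.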

Assay [2] addresses Cytochrome P450 1A2 (Homo sapiens) (UniProt P05177). Kind of assay: p450-cyp1a2 (AID 410; calls by dose curve; also: potency is read from the fitted curve at half-maximal effect;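 as to activity change, negative = inhibition: -100% = full effect of reference inhibitor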). Summed up: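 O-Demethylation of luciferin 6' methyl ether by human CYP1A2 is monitored as luciferase luminescence. Substrate sits at Km (100uM); enzyme is 20nM. Values are scaled to 57 uM furafylline as maximal inhibition.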
Assay [3] can be described thus: NFAT Signaling Pathway (AID 444; active = well fitted curve in either direction with a large enough effect, not every such curve was filed as active;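 also: carbachol stimulus at about its EC50 of 1 µM final; % is scaled to controls: 0 for no effect and ±100 for the full control effect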). As to conditions: Jurkat NFAT-bla M1, carbachol, beta-lactamase ratio, 5 h; at 7.69 µM (top of the series) unless noted. Summed up:
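Jurkat cells with NFAT-driven β-lactamase reporter and co-expressed M1 receptor, stimulated with carbachol (final 1 uM, ~EC50), compound titration, 5 h at 37 °C. CCF4 loaded 1 h at RT; 460/530 nm ratio gave %activity and AC50.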

The nature of assay [4]: Stat Signaling Pathway (AID 446; active = well fitted curve in either direction with a large enough effect, not every such curve was filed as active;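 also: ME-180 cervical cancer cells given 40 pM IL-6 alongside compound; SIE-controlled beta-lactamase reporter measured as 460/530 nm FRET emission ratio; % is scaled to controls: 0 for no effect and ±100 for the full control effect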). As to conditions: ME-180 (cervical carcinoma) SIE beta-lactamase reporter, IL-6 stimulated, 5 h; at 7.69 µM (top of the series) unless noted. In a few lines:
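Emission at 460 and 530 nm (excitation 405 nm) reports SIE-controlled beta-lactamase in ME-180 cells. Cells received compound with 40 pM IL-6 for 5 hrs at 37 C; data scaled between 300 pM IL-6 and 125 nM JAK-inhibitor controls.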

Assay [5] deals with Glucocorticoid receptor (Homo sapiens) (UniProt P04150). Kind of assay: GR-GFP Redistribution (AID 450;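 active = compounds whose dose series gives a full or clear partial fitted curve of increased nuclear translocation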; also: potency is read from the fitted curve at half-maximal effect). Particulars: U2OS GR-GFP nuclear translocation, laser cytometry, 2 h.
Assay [6] shares this target. Kind of assay: GR-EFC Redistribution (AID 451; calls by dose curve; also: potency is read from the fitted curve at half-maximal effect). As to conditions: CHO-K1 GR-EFC translocation, beta-gal luminescence, 2 h. In a few lines: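 CHO-K1 cells expressing nuclear EA and GR-ED fragments of b-gal; compounds titrated up to 46 uM final, 2 h at 37 C. GR nuclear translocation read as complemented b-gal luminescence after 1 h RT detection.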
Assay [7] deals with Mitogen-activated protein kinase 10 (Mus musculus) (UniProt Q61831). Kind of assay: JNK3 AlphaScreen Assay (AID 530; active = well fitted curve in either direction with a large enough effect, not every such curve was filed as active;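 also: kinase came from lysate of stimulated human HepG2 cells; signal reports phosphorylation of biotinylated GST-cJun 1-79 at Ser73 with 10 µM ATP; % is scaled to controls: 0 for no effect and ±100 for the full control effect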). Summed up: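 Activity was read by AlphaScreen after JNK3-containing HepG2 lysate (cytokine pre-activated) phosphorylated biotinylated GST-cJun with 10 uM ATP at room temperature. Phospho-Ser73 cJun antibody with Protein-A acceptor beads provided detection.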
The target in assay [8] is 3',5'-cyclic-AMP phosphodiesterase 4B (Homo sapiens) (UniProt Q07343). Kind of assay: qHTS Assay for Inhibitors of PDE-IV (AID 607; active = well fitted activation curve with a large enough effect in the main read-out, with a control signal flat, not every such curve was filed as active; also: % of control where 0% means no effect). In a few lines: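 The readout is membrane depolarisation from a cAMP-sensing CNG channel, detected with a potential dye at ex 535/em 590. Cells were HEK293-derived (endogenous PDE-IV) at 1000 cells/well, titrated up to 22.9 uM final.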
Assay [9] deals with Guanine nucleotide-binding protein G(i) subunit alpha-1 (Homo sapiens) (UniProt P63096). Description: qHTS Assay for Inhibitors of RGS12 GoLoco Motif Activity (Green Fluorophore) (AID 879).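 Also: 0% = labeled peptide with Gαi1 and full inhibition = labeled peptide alone without protein; negative values mean loss of peptide binding seen as reduced polarization.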 In a few lines:
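A drop in FITC polarization marked displacement of the FITC-tagged RGS12 GoLoco peptide (10 nM) from Gαi1 (50 nM). Compounds were incubated 10 min at room temperature in Tris pH 7.5 buffer containing 150 mM NaCl, 0.1 mM GDP and 0.05% NP40; unlabeled peptide titration served as control.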

The nature of assay [10]: qHTS Assay for Identification of Small Molecule Antagonists for NFkB Signaling Pathway (AID 895; active = well fitted inhibition curve with a large enough effect in the signal ratio, with a control signal flat, not every such curve was filed as active; the % refers to the signal ratio; also: % is scaled to controls: 0 for no effect and ±100 for the full control effect). In a few lines:
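ME-180 NFkB-bla cells (beta-lactamase under NFkB response element), plated overnight, treated with compound then 10 pM TNF alpha (about EC50) for 5 hrs at 37 C. LiveBLAzer FRET read at 460/530 nm emission, 405 nm excitation.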

Assay [11] in a line: qHTS Assay for Identification of Small Molecule Agonists for Thrombopoietin (TPO) Signaling Pathway (AID 917). Also: % is scaled to controls: 0 for no effect and ±100 for the full control effect. In a few lines:
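Luciferase reporter (Glycoprotein IIb promoter) in IL-3-deprived Ba/F3 cells carrying human TPO receptor; compounds co-added with 26 pM TPO, incubated 24 h, 37 C. Steadylite luminescence measured after 10 min.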

Assay [12] deals with Pyruvate kinase (Leishmania mexicana) (UniProt Q27686). Kind of assay: qHTS Validation Assay for Inhibitors of Leishmania Mexicana Pyruvate Kinase (AID 945).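 Also: 0% = DMSO only neutral control wells.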 Summed up:
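Substrate mix (0.5 mM PEP, 0.1 mM ADP, 7 mM MgCl2, 50 mM KCl, pH 7.2 imidazole) received compound by pin tool, then 0.2 nM LmPYK E451W. After 1 h at room temperature, PKLight was added and luminescence measured.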

Assay [13] deals with Pyruvate kinase PKM (Homo sapiens) (UniProt P14618). Description: qHTS Assay for Activators of Human Muscle Pyruvate Kinase (AID 954; active = well fitted curve in the direction sought with a large enough effect, not every such curve was filed as active;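 also: 0% = uninhibited enzyme and -100% = no enzyme or full thiadiazolimine inhibition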). Summed up:
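PKM2, human, >95% pure, 0.1 nM; PEP 0.5 mM (Km), ADP 0.1 mM; 50 mM imidazole pH 7.2, 50 mM KCl, 0.01% Tween 20, 0.05% BSA; 1 h RT; luciferase luminescence readout.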

Assay [14] has as its target alpha-glucosidase (Oryza sativa, rice) (UniProt Q653V4). Description: Counterscreen for Glucocerebrosidase Inhibitors: qHTS Assay for Rice alpha-Glucosidase at pH 5.0 (AID 997). Also: potency is read from the fitted curve at half-maximal effect.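 As to activity change, negative = inhibition: 0% = full activity with enzyme and -100% = basal without enzyme.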 In a few lines: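 Endpoint fluorogenic assay at pH 5.0: compounds (0.7 nM to 77 uM) titrated against 4 nM rice enzyme and 400 uM 4-MU-alpha-glucoside for 20 min at room temperature; NaOH/glycine stop, read ex 365/em 440 nm, Hill-fitted AC50.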

Assay [15] addresses Cytochrome P450 3A4 (Homo sapiens) (UniProt P08684). Kind of assay: qHTS Assay for Activators of Cytochrome P450 3A4 (AID 885). Also: nearly all actives have a fitted effect of over 65% in size. In a few lines: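 Activators are scored by enhanced luminescence from CYP3A4 conversion of luciferin-PPXE (25uM, equal to KM) to luciferin, after 60 min at RT with an NADPH-regenerating system.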
Assay [16] deals with Muscarinic acetylcholine receptor M1 (Rattus norvegicus) (UniProt P08482). Kind of assay: qHTS Assay for Antagonists of Acetylcholine Muscarinic M1 Receptor: Kinetic Measurement of Intracellular Calcium Response (AID 943).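 Also: Fluo-4 calcium signal as peak divided by basal fluorescence over 4 min; nearly all actives have a fitted effect of over 75% in size.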 In a few lines:
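Antagonism is measured as inhibition of the carbachol-evoked calcium rise in CHO cells transfected with rat M1. Cells are dye-loaded, exposed to compound for 10 min, then stimulated with 100 nM carbachol (EC80).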

The target is the same in assay [17]. Description: qHTS Assay for Antagonists of Acetylcholine Muscarinic M1 Receptor: Measurement of IP-One Response (AID 944). Also: nearly all actives have a fitted effect of over 75% in size. In a few lines: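 Antagonist mode with rat M1 receptor transfected into CHO cells. Compound is added first for 10 min, carbachol at its EC80 follows for 30 min, and lysis reagents then allow TR-FRET detection of accumulated IP1.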
In assay [18] the target is Alpha-galactosidase A (Homo sapiens) (UniProt P06280). Description: Counterscreen for Glucocerebrosidase Inhibitors: qHTS Assay for Human alpha-Galactosidase at pH 4.5 (AID 992). Also: 0% is about no effect. In a few lines: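 Fluorogenic 4-MU alpha-D-galactoside (80 uM) hydrolysis, 2 nM enzyme, pH 4.5 citrate buffer + 0.005% Tween-20; 20 min RT; NaOH/glycine pH 10 stop; Ex365/Em440. Compounds titrated 0.7 nM–77 uM; Hill-equation AC50.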

The target of assay [19] is Cytochrome P450 2D6 (Homo sapiens) (UniProt P10635). Description: qHTS Assay for Inhibitors and Substrates of Cytochrome P450 2D6 (AID 891).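 Also: luciferin methyl ether substrate demethylated by CYP2D6 with NADPH regeneration; % is scaled to controls: 0 for no effect and ±100 for the full control effect; nearly all actives have a fitted effect of over 60% in size.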 Summed up:
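Luminescent read-out of luciferin formed by 5 nM human CYP2D6 demethylating 30 uM Luciferin-ME EGE (Km level) over 60 min at room temperature after NADPH regeneration addition. Data normalized to full inhibition by 1.43 uM quinidine.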

Assay [20] addresses Cytochrome P450 2C19 (Homo sapiens) (UniProt P33261). Description: qHTS Assay for Inhibitors and Substrates of Cytochrome P450 2C19 (AID 899). Also: % is scaled to controls: 0 for no effect and ±100 for the full control effect; nearly all actives have a fitted effect of over 60% in size. In a few lines: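 Luminescent read-out of luciferin formed from Luciferin-H EGE (10uM, equal to KM). Enzyme 5nM in 50mM KPO4; compound added, 10 min at 37C, then NADPH regenerating system for 60 min at 37C. Full inhibition defined by 57uM ketoconazole.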

Chain of Cytochrome P450 1A2 (Homo sapiens) (P05177 whole entry, looked up): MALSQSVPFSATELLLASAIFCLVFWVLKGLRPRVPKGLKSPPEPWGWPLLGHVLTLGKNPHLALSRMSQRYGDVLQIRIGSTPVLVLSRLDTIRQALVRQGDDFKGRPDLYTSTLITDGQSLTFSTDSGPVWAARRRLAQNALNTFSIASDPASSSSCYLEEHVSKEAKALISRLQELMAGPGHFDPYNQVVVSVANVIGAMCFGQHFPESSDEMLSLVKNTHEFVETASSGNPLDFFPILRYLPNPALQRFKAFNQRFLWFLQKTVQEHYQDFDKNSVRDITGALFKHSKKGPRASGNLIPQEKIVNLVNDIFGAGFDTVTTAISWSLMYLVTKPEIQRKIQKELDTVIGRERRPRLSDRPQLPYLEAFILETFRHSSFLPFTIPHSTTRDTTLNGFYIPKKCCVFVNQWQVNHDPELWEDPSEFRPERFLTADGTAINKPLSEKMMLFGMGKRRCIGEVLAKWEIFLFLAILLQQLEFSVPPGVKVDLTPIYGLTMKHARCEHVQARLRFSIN
Chain of Glucocorticoid receptor (Homo sapiens) (P04150 whole entry, looked up, the tested form may be a part): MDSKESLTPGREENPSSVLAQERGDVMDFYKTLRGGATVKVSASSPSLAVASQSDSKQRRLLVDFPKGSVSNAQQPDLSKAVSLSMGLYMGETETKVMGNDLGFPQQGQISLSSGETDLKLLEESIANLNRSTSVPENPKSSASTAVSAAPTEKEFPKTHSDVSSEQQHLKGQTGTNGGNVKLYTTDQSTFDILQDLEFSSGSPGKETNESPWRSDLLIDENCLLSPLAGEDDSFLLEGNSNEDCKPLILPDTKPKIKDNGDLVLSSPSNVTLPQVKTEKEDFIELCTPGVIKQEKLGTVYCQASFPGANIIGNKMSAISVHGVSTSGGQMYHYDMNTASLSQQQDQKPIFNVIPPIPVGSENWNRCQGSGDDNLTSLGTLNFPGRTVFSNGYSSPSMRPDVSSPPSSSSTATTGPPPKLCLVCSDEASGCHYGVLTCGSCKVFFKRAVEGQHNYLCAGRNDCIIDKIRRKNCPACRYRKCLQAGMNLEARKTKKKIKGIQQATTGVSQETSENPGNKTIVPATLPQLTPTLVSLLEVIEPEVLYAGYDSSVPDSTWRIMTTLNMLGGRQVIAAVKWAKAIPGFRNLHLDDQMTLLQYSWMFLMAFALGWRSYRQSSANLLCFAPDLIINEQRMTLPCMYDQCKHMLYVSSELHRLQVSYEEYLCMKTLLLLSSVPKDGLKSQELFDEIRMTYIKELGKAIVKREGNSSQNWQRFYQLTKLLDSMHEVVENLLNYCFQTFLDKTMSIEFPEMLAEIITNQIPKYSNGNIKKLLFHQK
Chain of Guanine nucleotide-binding protein G(i) subunit alpha-1 (Homo sapiens) (P63096 whole entry, looked up): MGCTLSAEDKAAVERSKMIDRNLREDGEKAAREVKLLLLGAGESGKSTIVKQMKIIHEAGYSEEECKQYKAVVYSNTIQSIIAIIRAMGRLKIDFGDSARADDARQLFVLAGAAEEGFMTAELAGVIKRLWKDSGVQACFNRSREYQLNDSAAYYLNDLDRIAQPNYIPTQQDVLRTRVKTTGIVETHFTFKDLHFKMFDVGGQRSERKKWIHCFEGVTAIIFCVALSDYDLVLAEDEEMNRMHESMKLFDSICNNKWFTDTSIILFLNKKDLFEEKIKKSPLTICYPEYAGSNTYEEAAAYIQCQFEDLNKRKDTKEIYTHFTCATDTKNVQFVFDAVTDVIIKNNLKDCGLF
Chain of 3',5'-cyclic-AMP phosphodiesterase 4B (Homo sapiens) (Q07343 whole entry, looked up): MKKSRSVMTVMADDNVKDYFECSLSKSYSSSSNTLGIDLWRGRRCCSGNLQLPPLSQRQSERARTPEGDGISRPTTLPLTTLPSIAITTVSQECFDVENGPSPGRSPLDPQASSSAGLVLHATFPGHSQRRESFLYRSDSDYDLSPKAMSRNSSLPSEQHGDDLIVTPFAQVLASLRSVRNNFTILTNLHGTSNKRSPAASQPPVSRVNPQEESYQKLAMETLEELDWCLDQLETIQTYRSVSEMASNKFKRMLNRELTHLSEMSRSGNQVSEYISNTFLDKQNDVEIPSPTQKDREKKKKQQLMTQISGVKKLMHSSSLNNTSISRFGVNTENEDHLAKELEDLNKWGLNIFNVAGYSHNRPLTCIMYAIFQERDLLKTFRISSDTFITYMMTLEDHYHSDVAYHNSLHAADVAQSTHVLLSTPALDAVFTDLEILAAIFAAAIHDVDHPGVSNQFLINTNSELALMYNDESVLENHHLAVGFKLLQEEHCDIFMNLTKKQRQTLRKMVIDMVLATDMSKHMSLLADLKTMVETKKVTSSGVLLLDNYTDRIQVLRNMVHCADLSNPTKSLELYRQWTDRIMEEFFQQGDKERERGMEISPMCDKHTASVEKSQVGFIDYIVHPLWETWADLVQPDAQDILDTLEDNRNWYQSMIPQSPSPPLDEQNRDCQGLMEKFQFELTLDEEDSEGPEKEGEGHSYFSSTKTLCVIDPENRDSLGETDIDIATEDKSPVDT
Chain of Muscarinic acetylcholine receptor M1 (Rattus norvegicus) (P08482 whole entry, looked up): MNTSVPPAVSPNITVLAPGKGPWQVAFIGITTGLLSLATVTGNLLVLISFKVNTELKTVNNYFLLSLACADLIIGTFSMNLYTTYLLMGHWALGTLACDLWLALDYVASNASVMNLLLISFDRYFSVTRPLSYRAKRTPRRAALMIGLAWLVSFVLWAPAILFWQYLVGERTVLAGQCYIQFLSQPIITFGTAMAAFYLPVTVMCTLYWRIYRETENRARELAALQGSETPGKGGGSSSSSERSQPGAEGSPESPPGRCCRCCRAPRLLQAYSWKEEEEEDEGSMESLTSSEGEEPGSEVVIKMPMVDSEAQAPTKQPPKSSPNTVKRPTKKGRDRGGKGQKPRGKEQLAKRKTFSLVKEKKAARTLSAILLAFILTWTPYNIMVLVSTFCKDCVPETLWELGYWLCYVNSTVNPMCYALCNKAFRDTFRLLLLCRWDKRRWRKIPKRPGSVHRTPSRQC
Chain of Pyruvate kinase PKM (Homo sapiens) (P14618 whole entry, looked up): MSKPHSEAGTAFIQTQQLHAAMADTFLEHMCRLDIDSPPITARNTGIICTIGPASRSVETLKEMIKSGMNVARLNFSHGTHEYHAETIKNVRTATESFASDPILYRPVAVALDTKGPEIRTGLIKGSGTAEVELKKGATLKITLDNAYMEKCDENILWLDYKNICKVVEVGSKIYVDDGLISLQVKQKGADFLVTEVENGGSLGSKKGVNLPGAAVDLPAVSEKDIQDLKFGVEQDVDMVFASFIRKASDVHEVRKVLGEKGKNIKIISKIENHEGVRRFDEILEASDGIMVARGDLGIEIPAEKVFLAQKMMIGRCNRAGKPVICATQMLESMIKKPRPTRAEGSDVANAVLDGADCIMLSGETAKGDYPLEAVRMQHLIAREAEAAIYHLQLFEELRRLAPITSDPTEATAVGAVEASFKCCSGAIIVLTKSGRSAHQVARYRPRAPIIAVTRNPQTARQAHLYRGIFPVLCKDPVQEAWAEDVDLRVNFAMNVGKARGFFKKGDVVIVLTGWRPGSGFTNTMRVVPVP
Chain of Pyruvate kinase (Leishmania mexicana) (Q27686 2-499 E452W): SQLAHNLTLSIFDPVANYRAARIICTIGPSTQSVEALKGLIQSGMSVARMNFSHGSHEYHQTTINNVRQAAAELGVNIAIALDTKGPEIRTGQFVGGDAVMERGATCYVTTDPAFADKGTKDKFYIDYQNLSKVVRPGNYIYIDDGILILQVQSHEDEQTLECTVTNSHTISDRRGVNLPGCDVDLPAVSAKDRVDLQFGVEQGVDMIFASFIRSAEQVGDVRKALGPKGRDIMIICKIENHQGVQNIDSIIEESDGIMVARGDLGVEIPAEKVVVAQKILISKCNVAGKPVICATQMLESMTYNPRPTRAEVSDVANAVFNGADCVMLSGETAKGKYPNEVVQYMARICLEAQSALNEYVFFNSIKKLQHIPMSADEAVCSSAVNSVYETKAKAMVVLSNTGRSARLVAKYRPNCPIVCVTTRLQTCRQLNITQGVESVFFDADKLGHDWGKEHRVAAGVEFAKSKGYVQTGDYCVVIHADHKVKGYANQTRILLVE
Chain of Alpha-galactosidase A (Homo sapiens) (P06280 whole entry, looked up): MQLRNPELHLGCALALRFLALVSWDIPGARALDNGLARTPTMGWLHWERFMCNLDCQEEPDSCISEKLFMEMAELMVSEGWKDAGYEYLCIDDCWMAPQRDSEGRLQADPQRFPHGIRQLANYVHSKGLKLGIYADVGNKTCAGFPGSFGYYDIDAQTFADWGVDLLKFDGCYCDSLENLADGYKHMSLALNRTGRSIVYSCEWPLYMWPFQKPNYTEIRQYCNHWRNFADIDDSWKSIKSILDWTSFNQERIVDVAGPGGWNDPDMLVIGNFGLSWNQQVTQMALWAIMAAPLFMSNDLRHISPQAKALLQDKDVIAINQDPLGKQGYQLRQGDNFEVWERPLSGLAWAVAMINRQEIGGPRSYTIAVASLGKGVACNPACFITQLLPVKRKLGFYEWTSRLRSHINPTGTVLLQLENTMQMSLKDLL
Chain of Cytochrome P450 3A4 (Homo sapiens) (P08684 whole entry, looked up): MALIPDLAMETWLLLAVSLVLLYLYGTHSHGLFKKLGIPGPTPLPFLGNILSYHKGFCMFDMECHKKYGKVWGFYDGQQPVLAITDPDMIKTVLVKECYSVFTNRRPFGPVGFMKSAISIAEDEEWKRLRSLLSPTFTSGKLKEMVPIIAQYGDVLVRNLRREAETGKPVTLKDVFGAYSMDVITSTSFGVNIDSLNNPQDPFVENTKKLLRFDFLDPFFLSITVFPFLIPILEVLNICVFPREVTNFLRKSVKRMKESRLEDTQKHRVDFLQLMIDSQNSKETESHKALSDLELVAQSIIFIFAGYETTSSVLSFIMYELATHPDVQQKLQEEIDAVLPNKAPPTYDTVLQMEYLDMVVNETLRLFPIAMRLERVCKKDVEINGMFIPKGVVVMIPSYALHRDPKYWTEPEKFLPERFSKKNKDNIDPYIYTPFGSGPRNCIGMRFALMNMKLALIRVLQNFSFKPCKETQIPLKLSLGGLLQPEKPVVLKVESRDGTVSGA

As to `OC[C@@H]1NC[C@@H](O)[C@H]1O`, the activity change, negative = inhibition is 0.107% [at 38 µM] in assay [1] and 8.18% [at 38 µM] in [3]. The Potency result in assay [2], in assay [7], in [8] and in [10] was “inactive” throughout. In assay [4], the activity, negative = inhibition was -5.61% [at 38 µM]. Moreover, the Potency in assay [5] is over 46 µM; in [6], over 46 µM; in assay [14], 12.6 µM (active). Also, the result in assay [9], in [11], in [12] and in [13] was inactive.

In the case of `O=C1O/C(=C\Br)CC[C@@H]1c1cccc2ccccc12`, the activity change, negative = inhibition is -0.931% [at 38 µM] in [1] and -0.824% [at 38 µM] in assay [3]. The Potency entry in assay [2], in assay [7], in assay [8], in assay [15], in [16] and in assay [17] was “inactive” each time. Besides, the Potency result in assay [14] was “inactive”. For the same molecule, in [4], the activity, negative = inhibition is 4.17% [at 38 µM]. The Potency in assay [5] and in assay [6] was over 46 µM throughout. In addition, the result in assay [9], in assay [12] and in assay [18] was inactive.

Regarding `N[C@H](Cc1ccc(O)c(I)c1)C(=O)O`, the activity change, negative = inhibition in [1] is 6.16% [at 38 µM]; in assay [3], 8.86% [at 38 µM]. In addition, the Potency result in [2], in assay [7], in [8], in [19] and in [20] was “inactive” in each case. Moreover, in [4], the activity, negative = inhibition was -3.36% [at 38 µM]. The Potency in [5] and in [6] was over 46 µM each time.

Turning to `CN[C@]1(C)[C@@H]2CC[C@@H](C2)C1(C)C`, the activity change, negative = inhibition in [1] was -7.63% [at 38 µM]; in assay [3] it was -5.79% [at 38 µM]. The Potency result in assay [2], in assay [7], in assay [8], in assay [15], in assay [20] and in [16] was “inactive” in each case. Moreover, the Potency entry in assay [17] and in [14] was “inactive” throughout. In addition, the activity, negative = inhibition in [4] is -12.2% [at 38 µM]. In addition, the Potency in assay [5] and in [6] was over 46 µM throughout. The call in assay [9], in assay [12], in [13] and in [18] was inactive.

For `Cc1ccccc1/C=C\C1=NCCN1`, the activity change, negative = inhibition is -3.38% [at 38 µM] in assay [1] and -1.9% [at 38 µM] in assay [3]. The results for the Potency in assay [2], in assay [5] and in assay [6] were 6.31 µM (active), over 46 µM and over 46 µM, respectively. Besides, in assay [4], the activity, negative = inhibition was 5.08% [at 38 µM]. Also, the Potency result in assay [7], in assay [8], in assay [17] and in [14] was “inactive” throughout. Besides, the call in [9], in assay [12], in assay [13] and in assay [18] was inactive.
